# From PubChem BioAssay
# Most compounds without a hit are left out; they make up all but 8.8% or so of the library.
# KB-V1 cytotox – qHTS assay for MDR1-selective chemotherapeutics: Primary screen using the drug-selected MDR subline cells KB-V1 | KB-V1 MDR cells viability, CellTiter-Glo, 72 h | Potency, µM (series often up to 46.1 µM), usual class: cytotoxic | 400,000 compounds, 3.4% hits; note: potency is the fitted concentration of half-maximal effect; nearly all actives have a fitted effect of over 60% in size
#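 Potencies derive from concentration-effect curves fitted to normalized luminescence (CellTiter-Glo) of KB-V1 cells treated for 72 h at 37 degrees C in phenol-red-free DMEM containing 10% FBS.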
# HT1080 IDH1KD tx – qHTS for induction of synthetic lethality in tumor cells producing 2HG: qHTS for the HT-1080-IDH1KD cell line. 360,000 compounds, 2% hits. AID 686971, 2013. Potency, µM (titrated, usually from 46.1 µM), for inactives: at the top dose activity, negative = toxicity, hits mostly cytotoxic. HT-1080 IDH1 knockdown viability, ATP luminescence, 48 h;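 note: potency is the fitted concentration of half-maximal effect; 0% = DMSO wells and -100% = cell-free medium wells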
#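 CellTiter-Glo luminescence after 48 h compound exposure at 37 degrees C of IDH1-knockdown HT-1080 cells in 5% FBS RPMI. %Activity scaled between DMSO wells and cell-free media wells, with curves fitted and assigned curve classes.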
# KB-3-1 cytotox – qHTS assay for MDR1-selective chemotherapeutics: Primary screen using the parental adenocarcinoma cell KB-3-1; 400,000 compounds, 1.4% hits; Potency, µM (doses to about 46.1 µM), usual class: cytotoxic; KB-3-1 viability, CellTiter-Glo ATP luminescence, 72 h; AID 1347075, 2019; note: potency is the fitted concentration of half-maximal effect; nearly all actives have a fitted effect of over 60% in size
#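 KB-3-1 parental drug-naive adenocarcinoma cells in DMEM/10% FBS, incubated 72 h at 37 C with pin-transferred compounds across a concentration series. Viability by CellTiter-Glo luminescence; concentration-response curves fitted after normalization.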
# IL1B secr inh – qHTS for Inhibitors of Inflammasome Signaling: IL-1-beta AlphaLISA Primary Screen | 360,000 compounds, 4.7% hits | activity change, % at 57.5 µM | AID 743279, 2014 | THP-1 LPS/ATP IL-1B secretion, AlphaLISA, 16 h; stronger effect = lower value; in the data active = activity change below about -50%; inconclusive = mostly about -30% to -49%
#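 THP-1 cells pretreated 1 hr with compounds (up to 57.5 uM final), then stimulated with LPS (250 ng/mL final) plus ATP (1.25 mM final); secreted IL-1B measured by AlphaLISA after 16 hr, decreased signal indicating inhibition.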
# HT1080NT lethal – qHTS for induction of synthetic lethality in tumor cells producing 2HG: qHTS for the HT-1080-NT fibrosarcoma cell line; Potency, µM (highest dose often 46.1 µM), for the others: at the highest dose activity, negative = less viability, usual class: cytotoxic; 360,000 compounds, 1.6% hits; HT-1080-NT fibrosarcoma viability, CellTiter-Glo ATP luminescence, 48 h;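 note: NT is the 2HG producing partner of a matched IDH1 knockdown line; potency is the fitted concentration of half-maximal effect; 0% = DMSO-treated cells and -100% = media-only wells without cells; nearly all actives have a fitted effect of over 55% in size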
#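 HT-1080-NT; 750 cells/well; 5% FBS RPMI; 48 h compound, 37 degrees C; CellTiter-Glo luminescence; curve fitting and curve-class assignment.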
# * marks the source's active call; other numbers are inactive results; i = inactive; ? = inconclusive; nt = no result shown. Unless noted, calls come from the whole dose curve; as a rule, active = well fitted curve in the direction sought with a large enough effect; inconclusive = small, poorly fitted or top-dose-only effect, or another doubt; inactive = no such curve, though single readings can be large; an effect the other way counts as inactive or inconclusive. Unless noted, % is set by controls: 0 for no effect and ±100 for the full control effect.
SMILES,KB-V1 cytotox,HT1080 IDH1KD tx,KB-3-1 cytotox,IL1B secr inh,HT1080NT lethal
Cc1ccccc1NC(=O)N1CCN(C(=O)c2ccco2)CC1,i,-8%,i,-10,-2%
CC1C/C(=C/c2ccncc2)C(=O)/C(=C/c2ccncc2)C1 (stereo not given),i,3.7µM*,?,-84*,?
CCCCOc1ccc(C(=O)N/C(=C/C=C/c2ccccc2)C(=O)NCCO)cc1,i,-8%,i,-53*,-3%
CC1(c2nnnn2Cc2ccccc2)CCC(=O)N1CCOc1ccccc1 (stereo not given),?,-4%,i,-6,1%
O=C1C(Cc2ccccc2)Nc2ncnc(N3CCc4ccccc4C3)c2N1Cc1ccccc1 (stereo not given),i,-10%,i,5,-19%
COC(=O)C1=C(C)N(Cc2ccccc2)C(=NCCCCO)N[C@H]1c1cccc(C(F)(F)F)c1,i,-1%,i,?,-18%
Cc1nn(C)c2c1c(C(F)(F)F)cc(=O)n2CC(=O)Nc1ccc(F)cc1F,i,nt,i,nt,nt
Cn1c(-c2ccccc2)cc2c3no[n+]([O-])c3ccc21,?,4.1µM*,3.7µM*,67,2.3µM*
COc1cccc(/C=N/Nc2ncnc3c2[nH]c2ccc(C)cc23)c1OC,i,-1%,i,149,-11%
O=c1cc(CN2CCN(Cc3ccccc3)CC2)c2cc3c(cc2o1)CCC3,i,2%,i,-69*,-2%
COc1ccc(-c2cc(C(=O)OCC(=O)c3ccc(C)c([N+](=O)[O-])c3)c3ccccc3n2)cc1,i,1%,i,-55*,-3%
CC[n+]1c(/C=C(\C)Nc2ccccc2)sc2ccccc21,21µM*,-16%,?,-80*,-13%
COc1ccc(OC)c(NC(=O)CSc2ccc3nnc(-c4ccccn4)n3n2)c1,i,-2%,i,-13,3%
O=C(/C=C/c1cccnc1)c1ccc(O)cc1,?,?,?,-98*,?
CCNC(=S)N(CCc1c(C)[nH]c2ccc(Cl)cc12)Cc1ccco1,i,?,23µM*,-59*,?
O=C(N/N=C/c1cc([N+](=O)[O-])ccc1O)c1c[nH]c2ccccc12,?,15µM*,?,209,?
Cc1ccc(S(=O)(=O)CCN2CCC(n3cccc3)CC2)cc1,i,-4%,i,-59*,-2%
CCOc1ccc(NC(=O)c2ccc(NC(=O)N3CCSc4ncccc43)cc2)cc1,i,nt,i,nt,nt
COc1ccc(OC)c(NC(=O)C(C)OC(=O)c2cc3ccccc3[nH]2)c1 (stereo not given),i,-11%,?,36,-12%
NC(=NCCc1c[nH]c2ccccc12)NC(=O)c1ccc(F)cc1,i,?,i,-63*,-27%
Cc1ccccc1C(=O)N/N=C/c1ccc([N+](=O)[O-])s1,?,8.9µM*,i,-65*,20µM*
Cc1cc(C)cc(NC(=O)C(=O)NCC(c2cccnc2)N2CCc3ccccc3C2)c1 (stereo not given),?,nt,i,nt,nt
Cc1ccc(C(C)C)c(OCCn2ccnc2C)c1,i,0%,i,3,-30%
CC(C)C(N)c1csc(Nc2ccc(S(C)(=O)=O)cc2)n1 (stereo not given),i,3%,i,-26,8%
CCc1ccc(NC(=O)c2ccnc(C(C)(C)C)c2)cc1,21µM*,-17%,i,-21,5%
SMILES,KB-V1 cytotox,HT1080 IDH1KD tx,KB-3-1 cytotox,IL1B secr inh,HT1080NT lethal
Cc1ccc(-n2nc3c4c(cccc4c2=O)-c2ccccc2-3)cc1,8.2µM*,0%,?,8,1%
CN1CCc2c(sc(NC(=O)c3ccc([N+](=O)[O-])o3)c2C(N)=O)C1,?,0.58µM*,?,-98*,6.5µM*
O=C(CCS(=O)(=O)c1cccs1)Nc1ccc(C(=O)NC2CCN(Cc3ccccc3)CC2)cc1,i,4%,i,-8,7%
O=C(N/N=C/c1ccccc1)c1c(O)c2ccccc2[nH]c1=O,?,-24%,23µM*,13,-7%
O=C(N/N=C/c1ccc([N+](=O)[O-])s1)c1ccccc1,i,-13%,?,?,-10%
CCN(CC(=O)Nc1ccccc1OC)C(=O)COc1ccc2ccccc2c1,15µM*,13%,i,4,5%
COc1cc(-c2cc(C(=O)N(C)Cc3ccccc3)c3ccccc3n2)cc(OC)c1OC,?,-17%,?,-23,-7%
Cc1cc2n(n1)CCC(=O)N2Cc1ccc(C(=O)Nc2cc(Cl)ccc2C)cc1,i,nt,i,nt,nt
COc1ccc(-n2c(O)cnc2Nc2nc(C)cc(C)n2)cc1OC,i,6%,i,10,5%
COc1cccc(NC(=O)COc2ccc(C(=O)N3CCN(C)CC3)cc2)c1,i,-17%,i,29,-21%
Cc1ccc(CNC(=O)C2CCN(C(=O)c3ccc(-n4ccc5ccccc54)s3)CC2)cc1,i,nt,i,nt,nt
O=C(C#Cc1ccccc1)NCc1ccccc1F,?,6%,i,-13,-3%
